Holding throughout (test): NCI-60 one-dose screen, 48 h (100 = growth as untreated, 0 = no growth, -100 = all killed)
Holding throughout (conditions): 10 µM unless noted

Assay [1] deals with T-47D breast.
Assay [2] deals with BT-549 breast.
Assay [3] concerns MDA-MB-435 melanoma.
For assay [4], the system named is SW-620 colon.
Assay [5] deals with MCF7 breast.
Assay [6] has as its system HCT-116 colon.
Assay [7] deals with HCC-2998 colon.
In assay [8] the test system is KM12 colon.

Values joined by “and” are separate entries in the source; they are usually repeats but may differ in a detail not shown here. Equal values may be shown once. The panel holds about 83,000 compounds, 20% with a hit somewhere; the sample as a whole holds those more often.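 The endpoint reported here, percent growth, reads 100 for growth as untreated, 0 for no net growth and -100 for all cells dead.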 Active and inactive are the calls of the source. Rule for the calls: active = growth percent below 10; inactive = the rest.

For `COc1ccccc1/C=C1\COc2ccc(O)c(O)c2C1=O`, the growth in assay [1] was 11.6% (inactive); in assay [2], 24.2% (inactive); in assay [3], 8.84% (active); in assay [4], 3.71% (active); in assay [5] it was 14.8% (inactive); in assay [6] it was 8.37% (active). The growth in assay [7] is 69.7% (inactive); in assay [8], 20.8% (inactive).
Consider `O=C(/C=C/c1cccs1)Nc1ncc(Cc2ccc(Cl)c(Cl)c2)s1`, for which the growth in assay [1] is 49% (inactive); in assay [2] it was 80.9% (inactive); in assay [3] it was -23.2% (active); in assay [4] it was 37.5% (inactive); in assay [5] it was 26.8% (inactive); in assay [6] it was 45.2% (inactive). Moreover, the results for the growth in assay [7] and in assay [8] were 53.8% (inactive) and 22% (inactive), respectively.
`COc1ccccc1/C=C/C(=O)/C=C/c1ccccc1OC`: the growth in assay [1] was -41.1% (active) and 4.16% (active); in assay [2], -51.9% (active) and -30.6% (active); in assay [3], -30.8% (active); in assay [4], -27.1% (active) and -20% (active); in assay [5] it was 5.62% (active) and 17.9% (inactive); in assay [6] it was -81.7% (active) and -87.1% (active). Also, the growth in assay [7] was -84% (active) and 2.03% (active); in assay [8], -60% (active) and -45.2% (active).
Regarding `O=C(O)c1ccccc1Cc1ccc(F)c2ccccc12`, the growth in assay [1] is 101% (inactive) and 108% (inactive); in assay [2] it was 134% (inactive) and 106% (inactive); in assay [3], 110% (inactive) and 109% (inactive); in assay [4], 105% (inactive) and 95.8% (inactive); in assay [5] it was 99.2% (inactive) and 102% (inactive); in assay [6], 120% (inactive) and 101% (inactive). The growth in assay [7] is 109% (inactive) and 103% (inactive); in assay [8], 103% (inactive) and 104% (inactive).
Consider `CCCCC#Cc1c(/C=C(\CCCC)SCC)n(C)c(=O)[nH]c1=O`, for which the growth in assay [1] was 84.4% (inactive); in assay [2], 100% (inactive); in assay [3], 104% (inactive); in assay [4], 106% (inactive); in assay [5], 48.5% (inactive); in assay [6], 88.3% (inactive). Besides, the growth in assay [7] was 104% (inactive); in assay [8], 113% (inactive).
On to `O=C(Nc1ccccc1C(=O)N/N=C(\c1ccccc1)c1ccccn1)c1ccccc1`, for which the growth is 13.3% (inactive) in assay [1]; 31.3% (inactive) in assay [2]; 27.7% (inactive) in assay [3]; 29.2% (inactive) in assay [4]; 9.02% (active) in assay [5]; 20.7% (inactive) in assay [6]. The values for the growth in assay [7] and in assay [8] were 29.7% (inactive) and 21.6% (inactive), respectively.
On to `Cc1ccc(-c2nc3nc(-c4ccc(F)cc4)nc(N4CCCNCC4)c3o2)cc1`, for which the growth in assay [1] is -63.8% (active); in assay [2] it was -76.9% (active); in assay [3] it was -95.7% (active); in assay [4], -84.6% (active); in assay [5], -72.4% (active); in assay [6] it was -87.2% (active). The growth in assay [7] was -89.3% (active); in assay [8] it was -86.3% (active).
Regarding `COc1ccc(/C(C)=C(\c2ccc(OCCN3CCOCC3)cc2)c2ccc(OC(=O)C3CCCCC3)cc2)cc1`, the growth is 77.9% (inactive) in assay [1]; 112% (inactive) in assay [2]; 105% (inactive) in assay [3]; 102% (inactive) in assay [4]; 75.4% (inactive) in assay [5]; 105% (inactive) in assay [6]. The figures for the growth in assay [7] and in assay [8] were 107% (inactive) and 98.1% (inactive), respectively.
Take `O=C1OCC2=C1C(c1cccc(C(F)(F)F)c1)c1cc3c(cc1N2CCO)CCC3` (centres undefined): the growth in assay [1] is 75% (inactive); in assay [2], 22% (inactive); in assay [3] it was -44.3% (active); in assay [4], 24% (inactive); in assay [5] it was 16.3% (inactive); in assay [6], 4.17% (active). Moreover, the growth in assay [7] is 11.2% (inactive); in assay [8] it was 4.92% (active).
As to `O=C(Nc1ccc(Cl)c(Cl)c1)Nc1ccc(Cl)c(Cl)c1`, the growth is -51.5% (active) and 12.6% (inactive) in assay [1]; -83.3% (active) and 37.7% (inactive) in assay [2]; -80.9% (active) and 13.6% (inactive) in assay [3]; -60.5% (active) and 19.3% (inactive) in assay [4]; -75.9% (active) and 13.6% (inactive) in assay [5]; -89.9% (active) and 4.25% (active) in assay [6]. For the same compound, the growth in assay [7] was -95.9% (active) and 22.8% (inactive); in assay [8], -96.3% (active) and 14% (inactive).
`CCOC(=O)CCCn1c(-c2ccccc2)cc(-c2ccccc2)c(C#N)c1=O`: the growth in assay [1] was 93.6% (inactive); in assay [2], 93.9% (inactive); in assay [3] it was 50% (inactive); in assay [4], 88.3% (inactive); in assay [5], 89.6% (inactive); in assay [6], 75.5% (inactive). Also, the growth in assay [7] was 98.2% (inactive); in assay [8] it was 83.4% (inactive).
With `CC1(Cc2ccccc2)CC2=C(C(=O)O1)C(c1ccccc1)NC(=O)N2` (centres undefined), the growth in assay [1] was 97% (inactive); in assay [2], 104% (inactive); in assay [3], 99.4% (inactive); in assay [4], 106% (inactive); in assay [5] it was 105% (inactive); in assay [6], 86.9% (inactive). The growth is 94.9% (inactive) in assay [7] and 107% (inactive) in assay [8].
In the case of `Cc1ccc(S(=O)(=O)OC[C@@]2(C)CC[C@]3(C)CC[C@]4(C)C(=C3C2)C=C[C@@H]2[C@@]3(C)CCCNC(C)(C)[C@@H]3CC[C@]24C)cc1`, the growth in assay [1] was -57.7% (active); in assay [2] it was 83.6% (inactive); in assay [3], -38.2% (active); in assay [4], -85.8% (active); in assay [5], -4.17% (active); in assay [6] it was -91.4% (active). The growth in assay [7] is -29% (active); in assay [8], -75.8% (active).
